# Sampled rows, rich in hits. Any-hit rate of the full collection: about 1.5%.
# Cardiac RTF inh: cardiac RTF calcium desensitization; P19429+P45379; IANBD-labeled cardiac RTF, Ca2+ fluorescence; inhibition, % at 7.15 µM; 0.12% of 340,000 active;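 active = inhibition above the mean inhibition of all tested compounds plus 3 SD, cut at about 17% in these data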;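 also: assay run at fixed EC70 calcium of 1.6 mM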
# cardiac RTF act: increases calcium sensitivity of human cardiac regulated thin filaments | P19429+P45379 | IANBD-labeled TnC RTF fluorescence at EC20 calcium; 0% EC20 calcium, 100% full calcium | activation, % at 7.2 µM | 0.24% of 340,000 active | AID 493008;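 active = activation above the mean over all tested compounds plus 3 SD, cut at about 30% in these data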;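 also: rise in fluorescence read as greater calcium sensitivity of cardiac thin filaments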
# CRFR2-BP antag: blocks CRF-induced signaling of the CRF-BP/CRF-R2 complex; 0.59% of 350,000 active; inhibition, % at 11.8 µM; HEK293 CRF-R2/CRF-BP, CRF-induced calcium fluorescence;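 active = inhibition of the ligand-induced calcium signal above about 50% at the single tested concentration, limit read from the data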
# IDE inh: cellular human IDE inhibition | P14735 | HEK cells, FAbetaB cleavage, fluorescence polarization | inhibition, % at 5.59 µM | 0.41% of 320,000 active;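 active = percent inhibition above the average of all tested compounds plus 3 SD, set per screening campaign, cut at about 16% in these data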;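 also: IDE supplied by intact live HEK cells; FP after avidin binding of uncleaved biotin substrate so inhibition keeps polarization high; 0% = DMSO wells and 100% = 60 µM reference IDE inhibitor Ii1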
# IDE act: activators of human insulin-degrading enzyme in cells; 0.073% of 340,000 active; P14735; activation, % at 5.96 µM; HEK cells, FAbeta-B cleavage, fluorescence polarization; 0% vehicle, 100% cell-free pure enzyme wells;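 active = activation above the mean of all tested compounds plus 3 SD, set per screening campaign, cut at about 17% in these data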
# CRFBP-R2 agonist: agonists of human CRF-binding protein/CRF-R2 receptor complex; activation, % at 13.2 µM; 0.46% of 350,000 active; AID 588473; HEK293 CRF-R2/CRF-BP, calcium dye fluorescence (FLIPR); percent of saturating CRF peptide response;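 active = activation of at least 50%, plus an integration ratio under a set limit after plate pattern correction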;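 also: plate controls were neutral control wells without compound for no effect and CRF at EC100 for full effect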
# An asterisk follows results filed as active; . = not tested or not shown.
SMILES,Cardiac RTF inh,cardiac RTF act,CRFR2-BP antag,IDE inh,IDE act,CRFBP-R2 agonist
COc1cc2[nH]c(=O)n(CCCCCC(=O)NC3CCCC3)c(=O)c2cc1OC,5.5,4.8,66.9*,-3.1,-3.9,1.6
Nc1nc(=O)n(C2CCCO2)cc1Br (centres undefined),1.8,-0.7,21.5,.,-4.7,7.7
CCN(CC)CCN(Cc1cc2cc3c(cc2[nH]c1=O)OCO3)C(=S)NC,4.3,-2.6,-17.0,4.3,3.4,1.4
CC1CCCCC12NC(=O)N(CC(=O)N1CCN(c3ncccn3)CC1)C2=O (centres undefined),0.2,0.2,2.5,2.6,-4.6,-0.3
Cn1c(=O)oc2cc(S(=O)(=O)NCCC(=O)NCc3ccc(F)cc3)ccc21,-14.3,-8.7,99.3*,-2.9,1.2,2.3
O=S(=O)(c1ccc2nc(-c3ccccc3)[nH]c2c1)N1CCN(c2cccc(Cl)c2)CC1,-8.9,-0.4,-37.4,-5.9,-1.4,0.3
Cc1cc(/C=C(/C#N)c2nc3ccccc3[nH]2)c(C)n1-c1cc(C(=O)O)cc(C(=O)O)c1,-1.1,-1.9,-11.1,.,-1.8,28.0
O=C(NCN1CCOCC1)c1cnccn1,-1.2,-1.8,14.0,2.1,6.2,1.2
O=C(COC(=O)CC(c1ccccc1)c1ccccc1)NCc1ccc(Cl)cc1,6.7,-4.0,-171.2,4.3,2.4,160.1*
CC(=O)C1=C(O)C(=O)N(c2nccs2)C1c1ccccc1 (centres undefined),-5.1,-1.8,94.4*,1.4,-3.1,-2.6
Cc1ccccc1CCNC(=O)CCn1nc(C)c2c(C)n(-c3ccccc3)nc2c1=O,-8.6,-1.3,-3.5,2.2,3.5,0.7
Cc1ccc(NC(=O)C2CC(=O)N(C(C)C)C2)cc1Cl (centres undefined),-6.1,0.1,-6.2,2.6,-3.7,1.8
COC(=O)Cn1c(=NC(=O)c2ccc(OC)cc2)sc2cc(OC)ccc21,8.8,1.3,-37.7,7.5,-5.0,0.7
Cc1ccc(NC(=O)CC2SC(=O)N(c3ccccc3)C2=O)cc1 (centres undefined),-9.6,4.7,89.2*,0.1,2.4,1.7
COc1ccc(C(C)=O)cc1CN(c1ccccc1OC)S(=O)(=O)c1cccs1,-3.6,-4.5,1.3,-6.5,-2.2,-0.8
O=C(O)CCNc1cc(N2CCN(C(=O)c3ccco3)CC2)c2noc3c2c1C(=O)c1ccccc1-3,-9.0,138.8*,-17.1,6.1,-0.8,0.6
COc1ccc(Cl)cc1Nc1nc(NCCO)nc(N2CCCCC2)n1,-12.0,2.2,51.1*,0.1,2.8,-0.3
C#CC[N+](C)(C)CCCCCCCC,7.5,-8.8,-280.5,-3.0,-1.1,275.2*
CN(C)c1cc(Nc2ccc(O)cc2)c([N+](=O)[O-])c2nonc12,2.5,3.2,13.7,7.7,0.6,-9.7
CC(C)(C)C(=O)NC(=S)NNC(=O)C(c1ccccc1)c1ccccc1,8.0,12.7,-116.9,3.2,5.0,191.6*
COc1cc(/C=N/O)ccc1Oc1ccc([N+](=O)[O-])cc1[N+](=O)[O-],0.4,-2.4,-19.9,9.0,3.5,-1.4
COc1ccc(C(=O)Nc2cccc(NC(=O)c3ccc(OC)c(OC)c3)n2)cc1OC,-8.2,0.8,-5.8,4.8,-2.2,-0.1
COc1ccc(Cl)cc1NC(=S)NCCC(c1ccccc1)c1ccccc1,-0.2,-7.4,8.6,-0.2,-3.9,-0.1
Cc1cccc(Oc2ccc(NC(=O)c3ccccc3C(=O)O)cc2)c1C,3.5,-1.2,19.1,-0.7,0.4,81.0*
C=CCn1c(SCC(=O)Nc2c(C)cccc2C)nnc1-c1ccncc1,-27.3,6.8,52.5*,0.4,2.9,2.0
N#C/C(=C1\CCCN1)c1nc2ccccc2c(=O)[nH]1,3.9,3.2,67.7*,4.4,10.1,-2.4
Cc1sc2nc(CN(Cc3cccs3)C(=O)NC3CCCCC3)[nH]c(=O)c2c1C,-11.3,-5.7,52.2*,1.9,-1.9,-0.3
OC(CCCN1CCCCC1)(c1ccccc1)c1ccc(C(F)(F)F)cc1 (centres undefined),3.9,2.4,-27.4,.,6.5,8.2
CC(=O)Oc1ccc(C(c2ccc(OC(C)=O)cc2)c2ccccn2)cc1,4.8,7.8,5.9,3.8,-0.8,-1.9

# Assay outcomes (PubChem BioAssay)
